This is part of a sample that, as a whole, favours compounds with a hit. Of some 79,000 tested, about 15% had one in any assay. A number with no mark means an inactive call. Activity calls are given as the source filed them. Cut-off read from the data, not from the text of the source: active = growth inhibition above about 70%; inactive = the rest. Where a SMILES comes first, the peptide text is derived from it. [ ]: non-standard residue; d: D form. The star is where a group is joined. Trt = c1ccc(C(c2ccccc2)(c2ccccc2)*)cc1; Cbz = O=C(OCc1ccccc1)*; Aib = CC(C)(N)C(=O)O; Bz = O=C(c1ccccc1)*
Legend:
[1] = NCI Yeast Anticancer Drug Screen. Data for the rad50 strain (AID 155);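 note: 0% = growth of vehicle-only cultures of the same strain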; conditions: S. cerevisiae rad50 strain growth inhibition; at 50.0 µM; active compounds read high
Summary of the method: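 Relative growth inhibition (compound vs vehicle) was measured in yeast with a defined repair-gene alteration.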

[2] = NCI Yeast Anticancer Drug Screen. Data for the mec2-1 strain (AID 157); conditions: S. cerevisiae mec2-1 strain, at 50.0 µM, active compounds read high
Summary of the method: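 Mutant yeast (mec2-1) grown with compound; growth inhibition relative to vehicle control reported.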

[3] = NCI Yeast Anticancer Drug Screen. Data for the sgs1 mgt1 strain (AID 161);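 note: 0% = growth of cultures given vehicle only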; conditions: S. cerevisiae sgs1 mgt1 strain, at 50.0 µM, active compounds read high
Summary of the method: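 Yeast cells carrying a defined DNA-repair defect were exposed to test compounds. Growth inhibition was measured relative to vehicle-treated controls.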

[4] = NCI Yeast Anticancer Drug Screen. Data for the cln2 rad14 strain (AID 165);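 note: 0% = growth equal to vehicle treated cultures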; conditions: S. cerevisiae cln2 rad14 strain, at 50.0 µM, active compounds read high
Summary of the method: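 Readout is yeast growth inhibition versus vehicle-treated controls, using a strain with cln2 and rad14 alterations exposed to compound.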

[5] = NCI Yeast Anticancer Drug Screen. Data for the bub3 strain (AID 167); conditions: S. cerevisiae bub3 mutant strain, at 50.0 µM, active compounds read high
Summary of the method: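 Screening used yeast with an engineered genetic alteration affecting cell cycle control. Compound-exposed cultures were compared with vehicle cultures, and reduced growth was taken as inhibition.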

[6] = NCI Yeast Anticancer Drug Screen. Data for the mlh1 rad18 strain (AID 175); conditions: S. cerevisiae mlh1 rad18 strain growth inhibition; at 50.0 µM; active compounds read high
Summary of the method: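 Genetically defined yeast (DNA repair-deficient) exposed to compounds; growth inhibition determined relative to vehicle.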

SMILES | growth inhibition [1] | growth inhibition [2] | growth inhibition [3] | growth inhibition [4] | growth inhibition [5] | growth inhibition [6]
CCOc1ccc(C=O)cc1OCC | 0.15% | -25.4% | -9.3% | -15.8% | -2.7% | -10.3%
CCCCCCCCCCCCCCCC(=O)ON1C(=S)NC(C)(c2ccccc2)C1=S (stereo unspecified) | -0.65% | 5.45% | 9.15% | -4.05% | 13.4% | -17.6%
CC(C)(NC(=O)C(C)(C)NC(=O)OCc1ccccc1)C(=O)O (Cbz-[Aib]-[Aib]-OH) | 6.05% | -3.6% | 3.9% | 14.1% | 0.25% | -64.5%
C/C(=N/O)c1ccc(C(F)(F)F)cc1 | -5.25% | -15.6% | -18.8% | -17.9% | -48.5% | -2.15%
CNCCC(=O)C1CCC(OC)CC1 (stereo unspecified) | 26.2% | -3% | 2.1% | -49.5% | 5.45% | -8.45%
C/C=C/C(=O)N(CC)CC | 9% | -4.25% | 3.75% | 1.65% | -24.9% | 10.8%
CCN(CC)C(=O)Cn1c(C)cc2ccccc21 | -18.1% | -18.1% | 7.9% | -2.75% | 8% | -13.6%
COc1cc2c3c(c1)[nH]c(=S)n3C(=O)CS2 | -18.9% | -30.1% | -57.4% | -16.7% | -18.7% | -40.9%
N#CC(N)=NC1CCC(C2CCC(O)CC2)CC1 (stereo unspecified) | 6.65% | 2.4% | -6.25% | -1.3% | 16.1% | 10.7%
CC(=O)/C(=C\c1ccc([N+](=O)[O-])cc1)C(=O)CCN(C)C | 5.25% | 28.1% | 34.9% | -5.3% | 13.4% | -41.2%
CC1=C(C#N)C(C#N)(C#N)C(NN(C)C)C1 (stereo unspecified) | 8.3% | 20.9% | 1.5% | -8.6% | -15.9% | -40%
Cc1nc2cnc(N)nc2nc1C | -6.85% | -16.9% | -3.65% | -40.4% | 0.8% | 0.75%
Cc1cc(Cc2c(F)c(F)c(Cc3cc(C)no3)c(F)c2F)on1 | 8.35% | 5.6% | 8.85% | 1.1% | 0.4% | 18.1%
Cc1cc(Cl)ccc1N=C1NC(=O)C(CC(=O)Nc2ccc(Cl)cc2Cl)S1 (stereo unspecified) | 14.8% | 13.1% | -2.35% | -46.4% | -4.3% | 19.8%
Cc1cc2c(C)nn(Cc3ccccc3Cl)c2c(C#N)c1C | 32.5% | -1.6% | 43% | 23.9% | 26.9% | 44.4%
OC(Cc1ccccn1)c1ccccc1 (stereo unspecified) | 33.4% | 13.1% | 21.4% | 22.6% | 9.35% | 32.1%
COc1ccc(-c2cc(-c3ccccc3)n(-c3ccccc3)n2)cc1 | -0.9% | 15.1% | 7.2% | -2.85% | 0.8% | -15.4%
Cc1ccc(/C=C2/NC(=S)SC2=O)cc1 | -14.1% | -3.6% | 14.6% | 12% | 1.75% | -30.4%
C/C(=N/Nc1ccc([N+](=O)[O-])cc1[N+](=O)[O-])C(CC(C(=O)Nc1ccccc1C)/C(C)=N\Nc1ccc([N+](=O)[O-])cc1[N+](=O)[O-])C(=O)Nc1ccccc1C (stereo unspecified) | 18.4% | 25.9% | 4.9% | 10.3% | 8.75% | 43.6%
CC(C)CCCC(C)C1CCC2C3C(=O)C=C4C=CCCC4(C)C3CCC12C (stereo unspecified) | 5.95% | 11.2% | 34.1% | 9.55% | 5.9% | 10.5%
c1ccc(CCc2ccncc2)cc1 | -3.05% | -22.6% | -8.35% | -26.5% | 3.6% | -13.3%

SMILES | growth inhibition [1] | growth inhibition [2] | growth inhibition [3] | growth inhibition [4] | growth inhibition [5] | growth inhibition [6]
Cc1ccc(S(=O)(=O)OCC2C(COS(=O)(=O)c3ccc(C)cc3)C3C=CC2C32CC2)cc1 (stereo unspecified) | -5.5% | -7.9% | 27.9% | 77.7% (active) | 91% (active) | 5.25%
CC1(C)Oc2ccc3c(=O)cc(-c4ccccc4)oc3c2C1C(=O)O (stereo unspecified) | 4.7% | -14.5% | -18.6% | -22.6% | 9.7% | -24%
C=CC1(c2ccc(Cl)c(Cl)c2)OCCO1 | -11.3% | 15.8% | 15% | -6.5% | 9.55% | 25.4%
CC(=O)NCCc1nc(-c2nc(C(=O)NCCC(C)C)cs2)cs1 | 14.1% | 16.6% | -2% | -23.4% | 6.8% | 5.9%
CS(=O)(=O)OCC1COCC1COS(C)(=O)=O (stereo unspecified) | 26.8% | -6.3% | 8.75% | -11.8% | -14.1% | 16.6%
O=C(O)C1CC=CCC1c1c2ccc(=O)cc-2oc2cc(O)ccc12 (stereo unspecified) | 48.5% | 27.8% | 15.8% | -5.25% | 32.9% | 13.6%
CCOC(=O)/C(=C/c1cc(OC)ccc1OC)P(=O)(OCC)OCC | 6.05% | -12.9% | -17.6% | -25.1% | 4.65% | -0.9%
COc1cc(NCCCCC2CCCCN2)c2ncccc2c1 (stereo unspecified) | 15.7% | 2% | 39% | -11.4% | 55.5% | 48.8%
CC(=O)N1c2cc(N=NN(C)C)ccc2NC(=O)CC1C (stereo unspecified) | 20% | -3.05% | 9.5% | 0.65% | 4.2% | 34.3%
CCC(C)(C)C(O)c1ccc2c(c1)OCO2 (stereo unspecified) | -0.2% | -13.2% | 4.1% | -7.65% | 1.3% | -28.5%
CC(=O)Nc1ccc(/C=C2/C(=O)ON=C2C)cc1 | 6.75% | 6.6% | 6% | 11.8% | 3.95% | 13.4%
O=[N+]([O-])c1cc(Br)cc2c1nc(NCCO)c1ccccc12 | 90.8% (active) | 79.5% (active) | 96.8% (active) | 88.2% (active) | 86.8% (active) | 97% (active)
O=C(OCc1ccccc1CN1CCCCC1)c1ccc([N+](=O)[O-])cc1Cl | -7.4% | -6.45% | 0.85% | -34.9% | -2.6% | -29.7%
Cc1cccc(N=Nc2c(-c3ccccc3)nn(C(N)=S)c2C)c1C | -19.8% | -30.4% | -18.4% | -221% | -9.95% | -7.75%
CCc1ccc(NC(=O)c2ccc(C(=O)Nc3ccc(CC)cc3)cc2)cc1 | 3.2% | 6.6% | 8.4% | 14.1% | 13.4% | 5.1%
CN1CCOC(=O)C(C#N)=C1c1ccccc1 | -26.5% | 6.95% | -9.15% | -17% | -7.25% | -3.15%
CC(O)CNc1ncnc2c1cnn2C (stereo unspecified) | -4.1% | -24.9% | -10.2% | 8.8% | -4.3% | 12.8%
Cc1nc2ccccc2nc1C | -15.2% | -1.8% | -8.85% | 1.2% | -2.35% | 4.85%
CC(=O)CC(C)(C)c1cc(CC(C)(C)C(N)=O)on1 | 0.75% | 0.25% | 17.4% | 11.2% | 11.3% | 17.2%
COC(=O)C(CSC(=O)c1ccccc1)NC(=O)CNC(=O)CNC(=O)C(CCCCNC(=O)OCc1ccccc1)NC(=O)CNC(=O)C(CSC(c1ccccc1)(c1ccccc1)c1ccccc1)NC(=O)OCc1ccccc1 (stereo unspecified) (Cbz-C(Trt)GK(Cbz)GGC(Bz)-OMe; configuration not given here) | -4.85% | 22.9% | 25.8% | -6% | -53.1% | 32.1%

— PubChem BioAssay (NCI)
